Assay results as given in the supplement of paper PMC6555819.

Tests used:
Experiment in all cases: PBM binding z-score (relative to random genomic background probes); higher = stronger binding; sequences stand for … in GC…GCGATTGACAGCGTAGAATGAAGG
[1] = system: RARb homodimer (NR concentration 270 nM)
Summary of the method: (§1)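 Ligand-free nuclear receptor dimers were bound for 1 h to custom Agilent 4×180K protein-binding microarrays. Detection used antibodies against each partner (one per run). Binding z-scores rest on regression-normalized fluorescence, with random background probes as the reference.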

[2] = system: RARg:RXRa (NR concentration 270 nM, RXRa partner concentration 90 nM)
Summary of the method: as §1

[3] = system: RARg homodimer (NR concentration 270 nM)
Summary of the method: as §1

[4] = system: RXRa DBDmut IVT, anti-RXR (DBD mutation: RXRa K156A/R161A, NR concentration 90 nM)
Summary of the method: as §1

[5] = system: RXRa homodimer (NR concentration 180 nM)
Summary of the method: as §1

[6] = system: THRa:RXRa (NR concentration 90 nM, RXRa partner concentration 90 nM)
Summary of the method: as §1

[7] = system: THRa homodimer (NR concentration 90 nM)
Summary of the method: as §1

[8] = system: VDR homodimer (NR concentration 270 nM)
Summary of the method: as §1

Sequence | PBM binding z-score [1] | PBM binding z-score [2] | PBM binding z-score [3] | PBM binding z-score [4] | PBM binding z-score [5] | PBM binding z-score [6] | PBM binding z-score [7] | PBM binding z-score [8]
CGAACTAGGTCACCAGTACAGTGAAGAGGTTGGA | 3.14 | 4.38 | 5.54 | 1.33 | 3.2 | 3.09 | 1.33 | 0.782
CGTGCAAGGTCAGAGAGGTCAGTGAATGCCGAGT | 5.37 | 6.33 | 7.25 | 3.07 | 5.82 | 4.31 | 2.54 | 5.99
CCTTACGGGTCAAGGTTATATCACGGGTGGTACG | 3.52 | 4.98 | 4.79 | 0.822 | 5.52 | 3.11 | 0.96 | 1.54
CTATGTAGGTTAAGGGGGTCATTCGGTTTGAAAG | 3.85 | 5.36 | 3.97 | 2.56 | 5.74 | 3.79 | 1.93 | 6.78
CTATGTAGGTTAAGAGGGTCATTCAGTTTGAAAG | 3.03 | 3.16 | 2.3 | 1.33 | 3.33 | 2.42 | 0.33 | 3.39
ATATGTAGCTTAAGGGTCATTCAGGTTGGTTCGC | 3.64 | 3.62 | 2.82 | 1.95 | 4.27 | 3.27 | 1.02 | 4.07
AGTCAAAGTTCACGACGAGGTAACGTAAAGCACG | 4.35 | 6.88 | 6.88 | 4.21 | 5.95 | 4.41 | 1.36 | 3.96
ATATGTAGGTCAGCTGGGGTCATTCAGACTAGGC | 5.26 | 6.13 | 6.32 | 2.43 | 6.85 | 5.44 | 3.41 | 5.57
ACATGTAGGTTAGGGTCATTCAGAAAGTAGGGAA | 3.51 | 4.16 | 3.32 | 3.02 | 5.14 | 4.05 | 3.66 | 3.75
CCGAGTAGGTTGCGAGGGGGCATTCAGTGCGAAT | 1.77 | 1.99 | 1.28 | 1.58 | 1.27 | 3.09 | 0.684 | 3.23
CTATGTAGGTTAAAGGGGTCATTCAGTTTGAAAG | 4.23 | 5.28 | 4.06 | 2.87 | 6.56 | 3.91 | 1.29 | 6.99
CTATTTAGGTTAAGGGGGTCATTCAGTTTGAAAG | 3.95 | 5.19 | 4.01 | 2.74 | 5.73 | 4.05 | 2.07 | 6.2
CTATGTAGGTTAAGGGGTTCATTCAGTTTGAAAG | 1.75 | 1.88 | 1.04 | 2.79 | 2.55 | 1.92 | 0.473 | 7.01
CGAACTAGGTCAAAGGGCAGTGAAAGGCGACGTA | 3.46 | 5.34 | 4.91 | 1.65 | 5.31 | 3.11 | 0.218 | 0.354
CCGAGTAGGTTACGAGGGGGTATTCAGTGCGAAT | 1.15 | 1.98 | 1.63 | 0.847 | 1.17 | 2.6 | 0.46 | 1.11
CCTAGTTGGTCAGGGGGTCACACACCGGATATGA | 4.05 | 5.83 | 4.22 | 0.886 | 6.18 | 3.88 | 2.28 | 3.16
GCTGCTAGGTCAGGTTGGTCGGCTAACGGGTACG | 2.31 | 2.38 | 3.52 | -0.206 | 0.882 | 1.5 | 0.491 | 0.0919
CCTAGCAGGCCAGGGTCACCCAAGCATTTCGCTT | 3.34 | 3.95 | 2.98 | -0.0851 | 4.34 | 3.44 | 1.71 | 1.35
TCGAGTAGGTGACGGGGGCATTCAGGGATGAAGA | 2.01 | 2.59 | 1.91 | 1.94 | 1.86 | 3.83 | 1.64 | 3.28

Sequence | PBM binding z-score [1] | PBM binding z-score [2] | PBM binding z-score [3] | PBM binding z-score [4] | PBM binding z-score [5] | PBM binding z-score [6] | PBM binding z-score [7] | PBM binding z-score [8]
CAATCTAGGTCACAGAGGTCAAAGTCCGTGCGTA | 5.7 | 7.55 | 7.82 | 3.44 | 8.19 | 4.8 | 3.43 | 7.51
CGAATTAGGTCAAAGGACAGTGAAAGGCGACGTA | 3.18 | 4.17 | 4.47 | 1.73 | 3.37 | 3.09 | 1.4 | 0.401
CGTCCAAGGTCAATGCTAGCTCAGTGAAAGCATT | 3.86 | 5.61 | 6.7 | 3.48 | 5.19 | 3.64 | 2.02 | 1.83
CGTCTAAGGTCAAGGTCAGTGAAAGAGACTCGAA | 5.28 | 7.24 | 8.01 | 4.05 | 7.32 | 4.53 | 4.38 | 3.2
ATATGAAGGTTAGGGTCATTCAGAAAGTAGGGAA | 3.58 | 4.37 | 3.36 | 2.29 | 5.38 | 4 | 3.15 | 4.12
CGAACTAGGTCACCAGGACAGTGAGGAGGTTGGA | 3.41 | 4.5 | 5.36 | 1.05 | 3.49 | 3.34 | 1.7 | 0.667
AGAATGGGGTTAAGATCAGGGAAACAGAATACAT | 1.9 | 2.99 | 1.4 | 1.99 | 4.56 | 3.23 | 1.67 | 1.27
CGTACTAGGTCACCAGGACAGTGAAGAGGTTGGA | 3.24 | 4.42 | 5.34 | 1.55 | 3.04 | 3.22 | 1.88 | 0.631
TCGGGTAGGTTACGGGGGCATTCAGGGATGAAGA | 3.18 | 4.23 | 4.1 | 3.04 | 3.43 | 4.32 | 3.14 | 4.85
TTACGAAGGTGAAAGGTCGTTGATGCACGCCTTG | 2.49 | 4.08 | 2.19 | 0.342 | 5.5 | 2.33 | 0.141 | 1.25
TCTAGGAGGACACGAAGGTCAGAGCTTTCCAGAG | 3.47 | 3.15 | 3.8 | 0.842 | 2.01 | 2.61 | 0.635 | 0.851
TCGAGTAAGTTACGGGGGCATTCAGGGATGAAGA | 1.15 | 1.48 | 0.746 | 1.48 | 1.4 | 3.54 | 0.682 | 3.03
TCGAGTAGGTTACGGGGGCATTGAGGGATGAAGA | 2.27 | 3.47 | 2.72 | 1.71 | 2.66 | 2.97 | 1.39 | 3.13
ATATGTAGGTTAGGGTCATACAGAAAGTAGGGAA | 3.48 | 4.25 | 3.47 | 2.26 | 5.6 | 4.1 | 3.09 | 3.03
CGAACTAGGTCAAAGGACAGTCAAAGGCGACGTA | 3.04 | 4.11 | 4.5 | 1.74 | 3.05 | 2.54 | 0.161 | 0.43
CGAACTAGGTCAAAGGAGAGTGAAAGGCGACGTA | 2.43 | 3.75 | 4.22 | 1.62 | 3 | 2.32 | 0.277 | 0.0165
AGAACGAGGGCAATGAGTTCATAGCACGGGTGGC | 2.84 | 2.78 | 2.56 | 3.91 | 2.42 | 2.58 | 0.398 | 10.3
AAATGTAGGTTAAGGGTCATTCAGGTTGGTTCGC | 3.78 | 4.73 | 3.54 | 2.32 | 5.91 | 3.57 | 1.64 | 4.26
CTATGTAGGTTAAGGGGGGCATTCAGTTTGAAAG | 2.88 | 3.52 | 2.84 | 2.58 | 2.76 | 3.12 | 2.39 | 4.81

Sequence | PBM binding z-score [1] | PBM binding z-score [2] | PBM binding z-score [3] | PBM binding z-score [4] | PBM binding z-score [5] | PBM binding z-score [6] | PBM binding z-score [7] | PBM binding z-score [8]
AGAATGAGGTTATACGTAGGTCAGGGAAGAAAGT | 3.18 | 6.03 | 2.35 | 1.74 | 3.96 | 3.74 | 1.44 | 1.87
AGTCAAAGTTCAGGACGAGATAACGTAAAGCACG | 2.69 | 3.84 | 4.59 | 2.82 | 2.8 | 1.76 | 0.431 | 1.95
TCGAGTAGGTTACGGGGGCTTTCAGGGATGAAGA | 1.29 | 1.96 | 1.19 | 1.17 | 1.69 | 2.43 | 0.921 | 0.544
AATACAGGGTCATTAGGCCAGAGTAGGTACGAAT | 2.95 | 4.94 | 4.39 | 3.84 | 5.53 | 3.28 | 1.07 | 3.17
CTATGTAGGTTAAGGGGGTCATCCAGTTTGAAAG | 4.02 | 5.27 | 4.17 | 2.11 | 5.94 | 3.97 | 1.94 | 4.9
GCTGCTAGGTCAGGTTGGTCAGCTAACGGGTACG | 2.53 | 2.7 | 3.45 | 0.582 | 0.927 | 1.84 | 0.48 | 0.466
CAAACTAGGTCACAGAGGTCGAAGTCCGTGCGTA | 4.46 | 5.11 | 5.68 | 2.1 | 4.51 | 4.03 | 2 | 3.88
CGAACTAGCTCAAAGGACAGTGAAAGGCGACGTA | 0.955 | 0.138 | 0.6 | -0.347 | -0.119 | 0.0409 | -0.622 | -0.00865
CTATGTAGGTTAATGGGGTCATTCAGTTTGAAAG | 3.6 | 4.72 | 3.17 | 3.07 | 6.2 | 4.28 | 3.09 | 7.21
CTACGTAGGTTAAGGGGGTCATTCAGTTTGAAAG | 3.61 | 5.6 | 4.1 | 1.87 | 6.27 | 3.9 | 1.23 | 6.07
CGAACTAGGTCACAAGGACAGTGAAGAGGTTGGA | 3.36 | 4.24 | 4.8 | 1.32 | 3.1 | 3.33 | 1.7 | 0.816
CGAACTACGTCAAAGGACAGTGAAAGGCGACGTA | 0.995 | 0.411 | 0.951 | -0.164 | 0.202 | 0.0886 | -0.314 | -0.351
CGTCCAAGGTCATACGAGGTCAGTGAAGACAGAT | 5.34 | 7.02 | 7.58 | 4.29 | 6.94 | 5.39 | 4.43 | 5.82
CCGAGTAGATTACGAGGGGGCATTCAGTGCGAAT | 1.12 | 1.31 | 0.84 | 1.36 | 0.919 | 1.85 | -0.0543 | 3.03
ATATGTAGGTTACCGGGTCATTCAGTTTGCGCAT | 3.18 | 3.85 | 2.52 | 1.45 | 4.15 | 3.37 | 2.38 | 4.17
CGAACTGGGTCACCAGGACAGTGAAGAGGTTGGA | 2.84 | 4.16 | 4.22 | 0.542 | 3.41 | 2.91 | 0.811 | 0.0235
CGAACTAGGTCACCAGGACAGTGACGAGGTTGGA | 3.61 | 4.59 | 5.52 | 1.22 | 3.43 | 3.55 | 1.99 | 0.698
GATACAAGGTCAGCTAGAGGCCAGAGTATGGAAA | 3.93 | 6.83 | 6.32 | 2.06 | 4.28 | 3.44 | 1.18 | 1.09
CCTACTGGGCCACTCAGAGGTCATTGATCATATG | 4.26 | 4.46 | 3.39 | 0.734 | 4.43 | 3.41 | 1.71 | 2.75
